# From PubChem BioAssay AID652025 (National Center for Advancing Translational Sciences (NCATS), 2013)
# Screen size: about 360,000 compounds; about 240 (0.067%) were called active. Cut-off read from the data, not from the text of the source: active = activation above about 50%; inconclusive = mostly about 30% to 49%; inactive = weaker than that. For the sample, actives were picked, then their nearest neighbours and some compounds at random.
# Test: qHTS of IL-2 Activators; note: 0% is about no effect
# Conditions: IL-2 activation reporter assay, cell-based qHTS; stronger effect = higher value; in transgenic mouse T cells; stimulated with anti-CD3/CD4/CD28 beads
# From the text: The adaptive immune response against any infectious agent begins with the activation of an antigen specific T cell. This relatively rare and inert ("naive") T cell undergoes a massive proliferative expansion and differentiation process to generate sufficient number of potent pathogen-specific effector T cells. The effector T cells fight the infection by making cytokines and helping other cells to become fully armed as well. If any naive T cell has antigen receptors (TCRs) that can be activated by self peptides, then a variety of regulatory mechanisms kick in to prevent this cell from performing to its full potential. These processes collectively constitute the phenomenon of immunological tolerance and their failure leads to autoimmunity. One arm of tolerance involves generation of biochemical negative feedback downstream of the TCR (tuning). This is especially relevant to self antigens present in the body over long periods of time (chronic), which form the bulk of our proteome. The negative feedback serves to tune the TCR signaling, such that the ambient antigenic stimulation is nullified intracellularly. Unfortunately, this critical machinery serves as a target for chronic viral, bacterial and parasitic infections (as well as tumors), which can evade a robust immune response, simply by allowing T cells to tune down their signaling to pathogen or malignancy derived antigens. As such, disrupting the tuning in such cases would allow the tolerant T cell to function again and deliver a robust effector response.
# If a therapeutic can restore responsiveness to the tuned down T cell, even for a short time, they could combat the pathogen without any additional immunization. To that end, we have developed a sensitive HTS T cell based assay based on IL-2. This assay will be screened against the Molecular Libraries Small Molecule Repository (MLSMR) to find small molecules that could elicit this response.
# NIH Chemical Genomics Center [NCGC]
# NIH Molecular Libraries Probe Centers Network [MLPCN]
# Assay Submitter (PI): Ron Schwartz, NIAID
# 4 microL (750 cells/well) of unstimulated transgenic mouse T cells (columns 1-3,5-48) are dispensed into Aurora LoBase, black clear-bottom 1536-well assay plates; column 4 receives an identical concentration of transgenic memory T cells as a non-tolerant control. Compounds are then transferred via Kalypsys pin tool equipped with 1536-pin array (10 nL slotted pins, V&P Scientific, San Diego, CA). Following addition of compound and a 60 minute incubation, 1 microL of bead stimulation solution ((0.04 micron Fluospheres (Life technologies, CA) coated with 10ug/ml each anti-CD3 and anti-CD4 (clones 2C11 and GK1.5, BD Biosciences, CA) and mixed with 1ug/ml anti-CD28 (clone PV-1, BD biosciences, CA)). columns 2-48) is added to stimulate the IL-2 response pathway; media is instead added to column 1 as an unstimulated control, while PMA/ionomycin (Sigma Aldrich, MO) is added to column 3 as a control for IL-2 tolerance bypass. The plates are then incubated at 37 degrees C for 18 hours. EGFP and DsRed signal are then detected using an Acumen eX3 Explorer fluorescent plate cytometer. All cells are dispensed in cell media containing EHAA (Quality Biologicals, MD), RPMI (Quality Biologicals, MD), Glutamine (Life Technologies, CA), Penicillin/Streptomycin (Quality Biologicals, MD), 2-ME (Sigma Aldrich, MO) and 10% FBS (Gemini Bioproducts, CA) .
row,SMILES,activation
1,CCN(CC)c1ccc(NC(=O)C2CCC(CNc3c(N4CCCC4)c(=O)c3=O)CC2)c(C)c1 (stereo not given),-0.247% (inactive)
2,NC(=O)COc1ccc(C23CC4CC(CC(C4)C2)C3)cc1,-3.06% (inactive)
3,CC(=O)c1c(C)[nH]c(C(=O)Nc2cc(S(=O)(=O)N(C)C)ccc2C)c1C,0.322% (inactive)
4,CCCC1NC(=O)NC(C)=C1C(=O)OCC (stereo not given),-3.34% (inactive)
5,O=C(Cc1nc2ccccc2[nH]c1=O)c1ccc(Cl)cc1,60.1% (active)
6,CC(=O)Nc1ccc(CN2CCN(Cc3ccc(F)c(F)c3)C(CCO)C2)cc1 (stereo not given),-0.804% (inactive)
7,CCCCN=C1C([N+](=O)[O-])=CC=C2C1=NC1(CCCCC1)N2O,-0.493% (inactive)
8,CCCCN(C(=O)/C=C/c1ccco1)c1c(N)n(CC(C)C)c(=O)[nH]c1=O,5.81% (inactive)
9,CCCn1c(C(Cc2ccccc2)NC(=O)COC)nc2ccccc21 (stereo not given),0.549% (inactive)
10,COc1cccc2oc(CCc3ccccc3)cc(=O)c12,2.76% (inactive)
11,CCOc1ccc(NC(=O)CN(C)CC(=O)Nc2cccc(Cl)c2C)cc1OCC,-1.33% (inactive)
12,Cc1ccccc1-n1nnc2c(=O)oc3ccccc3c21,-0.569% (inactive)
13,CCCCc1nc2cc(C(=O)NCCc3cnn(C)c3)ccc2o1,-2.8% (inactive)
14,CC1=NN(C(C)C)C(=O)C1,-0.959% (inactive)
15,CCOc1ccccc1NC(=O)C12CC3CC(C1)CC(c1ccc(C)cc1)(C3)C2,-4.57% (inactive)
16,O=C1C=CC(=O)N1c1ccc(N2CCCCC2)cc1,-7.5% (inactive)
17,CC(C)(C)C(=O)NNC(=O)c1ccc(Oc2cc(Cl)cc(Cl)c2)o1,0.282% (inactive)
18,COc1ccccc1CNC(=O)C1CCCN(S(=O)(=O)c2cccc3cccnc23)C1 (stereo not given),-1.32% (inactive)
19,c1csc(CN2CCN(Cc3cccs3)C2c2cccs2)c1,0.339% (inactive)
20,CCCn1c(=O)c2[nH]c(C3CCCC3)nc2n(CCC)c1=O,-0.643% (inactive)
21,CN(c1ccccc1)c1nc(N)c([N+](=O)[O-])c(NCc2ccco2)n1,2.01% (inactive)
22,COCCN(C(=O)CCC(=O)Nc1nccs1)C(C(=O)NCCC(C)C)c1ccc(F)cc1 (stereo not given),-1.07% (inactive)
23,CN1CCC(CN)(N2CCN(c3ccccc3)CC2)CC1,0.289% (inactive)

row,SMILES,activation
1,Cc1ccc(S(=O)(=O)CC(=O)Nc2sc(C)c(C)c2C(N)=O)cc1,0.0351% (inactive)
2,Nn1cnnc1N/N=C/c1cc([N+](=O)[O-])c(Cl)cc1Cl,-0.276% (inactive)
3,CC1=C(C(=O)OC2CCCCC2)C(c2ccccc2F)NC(=O)N1 (stereo not given),-8.28% (inactive)
4,COc1ccc(/C=C/CN2CCN(Cc3ccc(C)cc3)C(CCO)C2)cc1 (stereo not given),0.996% (inactive)
5,CCN1/C(=C\c2ccc3ccccc3[n+]2CC)Sc2cc(C)ccc21,83.8% (active)
6,COc1ccc(CNC(=O)CN2C(=O)NC3(CCCc4sccc43)C2=O)cc1 (stereo not given),1.66% (inactive)
7,Cn1cccc1Cc1nnc(SCC(=O)NCCc2ccccc2)n1-c1ccc(F)cc1,-0.845% (inactive)
8,O=C1C[C@@H]2c3c(cccc3CN1Cc1ccccc1)C[C@@H](O)[C@H]2O,0.126% (inactive)
9,COc1ccc(N2CCN(CCNC(=O)CCN3C(=O)COc4ccccc43)CC2)cc1,-1.26% (inactive)
10,CCn1nc(C)c(CN2CCN(Cc3ccc(OC)c(C)c3C)C(CCO)C2)c1C (stereo not given),-3.09% (inactive)
11,COc1cccc(C(=O)Nc2c3c(nn2-c2cccc(C)c2C)CS(=O)(=O)C3)c1OC,-0.743% (inactive)
12,Cc1nn(CCOc2ccc(Br)cc2)c(C)c1[N+](=O)[O-],-2.36% (inactive)
13,Cc1cc(C)c2c(-n3cccc3)c(C(=O)NNS(=O)(=O)c3ccc(F)cc3)sc2n1,0.79% (inactive)
14,O=C(NCCCNC(=O)NC1CCCCC1)NC1CCCCC1,2.89% (inactive)
15,CCOC(=O)[C@]12CCCC=C1N(Cc1cccc3ccccc13)C(=O)[C@H](CC(=O)NCC13CC4CC(CC(C4)C1)C3)C2,-1.16% (inactive)
16,CCN(CC)C(=O)C1=C(C)N(Cc2ccc(F)cc2)C(=O)C(CC(=O)NCc2cccc3ccccc23)C1 (stereo not given),-1.55% (inactive)
17,Cc1cc([N+](=O)[O-])nn1CCCC(=O)Nc1cccnc1Cl,-0.291% (inactive)
18,COC(=O)C1=C(N)Oc2c(oc(CO)cc2=O)C1c1c(F)cccc1Cl (stereo not given),1.1% (inactive)
19,COc1ccccc1N(CC(=O)Nc1ccccc1C(=O)N1CCCC1)S(C)(=O)=O,-1.54% (inactive)
20,CC(=O)Nc1ccc(NC(=O)CS(=O)(=O)c2cn(CC(=O)N3CCCCC3)c3ccccc23)cc1,2.22% (inactive)
21,CSc1nsc(SC)c1NC(=O)OC1CCCCC1,-1.77% (inactive)
22,COC(=O)c1cc2c(ccn2C)n1C,-0.203% (inactive)
23,Cc1cccc(N=Nc2c(O)[nH]c3ccc(F)cc23)c1,137% (active)

row,SMILES,activation
1,C=CCOC(=O)C1=C[C@H](c2ccc(Br)cc2)C[C@H](OCCCCO)O1,0.356% (inactive)
2,C[n+]1ccc(/C=C/c2c[nH]c3ccccc23)cc1,91.4% (active)
3,C[C@H]1COc2cc(N3CCSCC3)ccc2S(=O)(=O)N1,0.723% (inactive)
4,O=C(O)C1C2C=CC(C2)C1C(=O)N1CCN(CCO)CC1 (stereo not given),-0.292% (inactive)
5,Cc1c2cn[nH]c(=O)c2c(C)n1Cc1ccc(F)cc1,-0.791% (inactive)
6,Cc1ccc(NC(=O)CSc2nc(=O)n(CCN(C)C)c3c2CCCC3)c(C)c1,0.222% (inactive)
7,O=C(O)C1CCCCC1C(=O)Nc1ccc(Cl)cc1 (stereo not given),-0.998% (inactive)
8,COc1ccc(C(=O)C2CCCN(C(=O)c3cc4nc(C)cc(C)n4n3)C2)cc1F (stereo not given),-1.95% (inactive)
9,Cc1ccc(-n2c(C)nnc2SCC(=O)NC2CC2)cc1,-1.22% (inactive)
10,OCC1(CO)CC2(C1)CC(CO)(CO)C2,0.276% (inactive)
11,CC1(C)O[C@@H]2[C@H](O1)[C@@H](COS(=O)(=O)O)O[C@H]2n1cnc2c(=O)[nH]cnc21,-0.104% (inactive)
12,CC1(Oc2ccc(Cl)cc2)CCN(Cc2csc3ccccc23)C1 (stereo not given),0.192% (inactive)
13,CCN(CC)S(=O)(=O)c1ccc(CNC(=O)CN2C(=O)NC3(CCc4ccccc43)C2=O)cc1 (stereo not given),-3.43% (inactive)
14,CC1CC(NC(=S)N(C)C)CC(C)(C)C1 (stereo not given),-1.93% (inactive)
15,COc1cccc(C(NC(C)=O)c2nc(-c3ccccc3OC)cs2)c1 (stereo not given),0.438% (inactive)
16,CCOc1cc(S(=O)(=O)NC2CC(C)(C)NC(C)(C)C2)ccc1F,0.923% (inactive)
17,O=S1(=O)C=C(SCCN2CCCC2)c2ccccc21,5.28% (inactive)
18,Cn1cccc1C1(C(F)(F)F)NCCNC1=O (stereo not given),-1.5% (inactive)
19,CC(C)(C)OC(=O)Nc1ccc([C@@H](NC(=O)OC(C)(C)C)C(=O)OC(C)(C)C)cc1,1.22% (inactive)
20,CC1CN(C(=S)Nc2cccc(F)c2)CC(C)O1 (stereo not given),0.508% (inactive)
21,Cc1ccc(NC(=O)c2nc[nH]c2C(=O)N2CCCCC2)c(C(=O)c2ccccc2)c1,-0.352% (inactive)
22,COc1ccc(N2CCN(C3CCCCC3NS(=O)(=O)c3ccccc3)CC2)cc1 (stereo not given),-5.42% (inactive)
23,OCCCC1CCCCN1Cc1nc(Cc2ccccc2Cl)no1 (stereo not given),1.46% (inactive)

row,SMILES,activation
1,CCCS(=O)(=O)N1CCN=C1SCc1cccc(F)c1,1.16% (inactive)
2,CC(C)CN1C(=O)CN(S(C)(=O)=O)CC1(C)C(=O)NCc1ccccc1 (stereo not given),-0.324% (inactive)
3,Cc1c(C(=O)OCC(=O)N2CCCC2=O)oc2ccccc12,-1.29% (inactive)
4,Cc1ccc(CNC(=O)Cn2cnc3c(NCc4ccccc4)ncnc32)o1,-0.27% (inactive)
5,COc1ccc(NC(=O)/C(N=Nc2cccc(S(=O)(=O)Nc3ccc(SC(F)F)cc3)c2)=C(\C)O)cc1,0.0635% (inactive)
6,Cc1ccccc1N1C(=O)C(Oc2ccc(Cl)cc2)C1CNCC1CCCO1 (stereo not given),0.756% (inactive)
7,C=CCn1c(CCNC(=O)c2ccccc2F)nnc1SCC(=O)Nc1ccc(OC)cc1,0.0893% (inactive)
8,CCOCc1nnc(NC(=O)CCS(=O)(=O)Cc2ccccc2)s1,2.97% (inactive)
9,O=c1nc(NO)ccn1C1CCCO1 (stereo not given),-4.07% (inactive)
10,CN(CCO)Cc1csc2ccc(Br)cc12,-0.737% (inactive)
11,CN(C)S(=O)(=O)c1ccc(N2CCCC2)c(C(=O)NCc2ccccc2)c1,0.204% (inactive)
12,Nc1ccc(N=Nc2ccccc2Cl)c(N)n1,0.821% (inactive)
13,C/C(=N\NC(=O)c1ccc(CSc2nc(C)cc(C)n2)cc1)C1CCCCC1,-0.149% (inactive)
14,Cc1nc2ccc(S(=O)(=O)NCC(=O)NCCN3CCCCC3C)cc2s1 (stereo not given),0.794% (inactive)
15,CCOC(=O)N1CCC(N2Cc3cccc(C(=O)Nc4ccc(S(=O)(=O)N(CC)CC)cc4)c3C2=O)CC1,-2.11% (inactive)
16,O=S(=O)(NCc1ccccc1Br)c1ccccc1Br,0.131% (inactive)
17,NCCN1CCN2C(=O)CN(C(=O)c3ccccc3)CC12 (stereo not given),1.5% (inactive)
18,O=C1/C(=C/c2cccs2)SC(=S)N1C1CCS(=O)(=O)C1 (stereo not given),2.78% (inactive)
19,CN1CCN(S(=O)(=O)c2ccc(N3CCN(S(=O)(=O)c4cccs4)CC3)nc2)CC1,0.642% (inactive)
20,O=C(O)CN(Cc1ccco1)S(=O)(=O)c1ccccc1,0.214% (inactive)
21,CC(=O)c1cccc(NC(=O)C2CCCN(S(=O)(=O)c3cccc4nonc34)C2)c1 (stereo not given),2.63% (inactive)
